# Source: the supplement of paper PMC6897291
# Legend:
# U-2932 [1] = experiment: growth inhibition by drug alone (1 - RLU/untreated control) (fraction); higher = stronger inhibition; conditions: 177Lu-lilotomab satetraxetan 0 ug/ml
# Summary of the method: (§1)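 A radiolabelled anti-CD37 antibody conjugate (~600 MBq/mg) was applied for 18 h at 0.5 µg/ml to RIVA and 1 µg/ml to U-2932 cells, with untreated cells run alongside. All cells were washed and seeded at 3,000 cells/well onto library-printed plates at 10/100 nM (RIVA) or 10/1,000 nM (U-2932). Growth inhibition was based on RealTime-Glo luminescence compared with untreated no-drug wells. Daily reads began on day 3 after 1 h at 37°C, with each value being 1 − RLU/mean of the 48 such wells on that plate.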
# RIVA [2] = experiment: as above; conditions: 177Lu-lilotomab satetraxetan 0 ug/ml
# Summary of the method: as §1
# U-2932 [3] = experiment: growth inhibition by drug plus 177Lu-lilotomab satetraxetan (1 - RLU/untreated control) (fraction); higher = stronger inhibition; conditions: 177Lu-lilotomab satetraxetan 1 ug/ml
# Summary of the method: as §1
# RIVA [4] = experiment: as above; conditions: 177Lu-lilotomab satetraxetan 0.5 ug/ml
# Summary of the method: as §1
SMILES,"growth inhibition by drug alone (U-2932 [1]; 10 nM, time (day): 3)","growth inhibition by drug alone (U-2932 [1]; 10 nM, time (day): 4)","growth inhibition by drug alone (U-2932 [1]; 10 nM, time (day): 5)","growth inhibition by drug alone (U-2932 [1]; 10 nM, time (day): 6)","growth inhibition by drug alone (U-2932 [1]; 1000 nM, time (day): 3)","growth inhibition by drug alone (U-2932 [1]; 1000 nM, time (day): 4)","growth inhibition by drug alone (U-2932 [1]; 1000 nM, time (day): 5)","growth inhibition by drug alone (U-2932 [1]; 1000 nM, time (day): 6)","growth inhibition by drug alone (RIVA [2]; 10 nM, time (day): 3)","growth inhibition by drug alone (RIVA [2]; 10 nM, time (day): 4)","growth inhibition by drug alone (RIVA [2]; 10 nM, time (day): 5)","growth inhibition by drug alone (RIVA [2]; 10 nM, time (day): 6)","growth inhibition by drug alone (RIVA [2]; 100 nM, time (day): 3)","growth inhibition by drug alone (RIVA [2]; 100 nM, time (day): 4)","growth inhibition by drug alone (RIVA [2]; 100 nM, time (day): 5)","growth inhibition by drug alone (RIVA [2]; 100 nM, time (day): 6)","growth inhibition by drug plus 177Lu-lilotomab satetraxetan (U-2932 [3]; 10 nM, time (day): 3)","growth inhibition by drug plus 177Lu-lilotomab satetraxetan (U-2932 [3]; 10 nM, time (day): 4)","growth inhibition by drug plus 177Lu-lilotomab satetraxetan (U-2932 [3]; 10 nM, time (day): 5)","growth inhibition by drug plus 177Lu-lilotomab satetraxetan (U-2932 [3]; 10 nM, time (day): 6)","growth inhibition by drug plus 177Lu-lilotomab satetraxetan (U-2932 [3]; 1000 nM, time (day): 3)","growth inhibition by drug plus 177Lu-lilotomab satetraxetan (U-2932 [3]; 1000 nM, time (day): 4)","growth inhibition by drug plus 177Lu-lilotomab satetraxetan (U-2932 [3]; 1000 nM, time (day): 5)","growth inhibition by drug plus 177Lu-lilotomab satetraxetan (U-2932 [3]; 1000 nM, time (day): 6)","growth inhibition by drug plus 177Lu-lilotomab satetraxetan (RIVA [4]; 10 nM, time (day): 3)","growth inhibition by drug plus 177Lu-lilotomab satetraxetan (RIVA [4]; 10 nM, time (day): 4)","growth inhibition by drug plus 177Lu-lilotomab satetraxetan (RIVA [4]; 10 nM, time (day): 5)","growth inhibition by drug plus 177Lu-lilotomab satetraxetan (RIVA [4]; 10 nM, time (day): 6)","growth inhibition by drug plus 177Lu-lilotomab satetraxetan (RIVA [4]; 100 nM, time (day): 3)","growth inhibition by drug plus 177Lu-lilotomab satetraxetan (RIVA [4]; 100 nM, time (day): 4)","growth inhibition by drug plus 177Lu-lilotomab satetraxetan (RIVA [4]; 100 nM, time (day): 5)","growth inhibition by drug plus 177Lu-lilotomab satetraxetan (RIVA [4]; 100 nM, time (day): 6)"
COc1cc(Nc2ncc3c(n2)-c2ccc(Cl)cc2C(c2c(F)cccc2OC)=NC3)ccc1C(=O)O [MLN8237 (Alisertib)],0.00882,-0.00518,-0.0513,-0.269,0.101,0.128,0.153,0.291,-0.00668,-0.0776,-0.136,-0.266,0.624,0.553,0.569,0.599,0.0071,0.0562,0.0508,0.126,0.21,0.278,0.316,0.459,0.398,0.551,0.559,0.572,0.754,0.81,0.845,0.873
CN(C)CCOc1ccc(-c2nc(-c3ccncc3)c(-c3ccc4c(c3)CC/C4=N\O)[nH]2)cc1,-0.0248,-0.0722,-0.0892,0.0453,0.104,0.0148,0.0221,0.134,-0.226,-0.183,-0.167,-0.14,-0.788,-0.651,-0.644,-0.615,-0.0652,-0.0236,0.0668,0.196,0.124,0.0207,0.0638,0.259,0.358,0.494,0.536,0.556,-0.0096,0.315,0.378,0.441
NC(=O)c1ccc2nc(-c3ccc(Oc4ccc(Cl)cc4)cc3)[nH]c2c1,0.00125,0.0235,0.00264,-0.0848,-0.16,-0.101,-0.0954,-0.129,-0.00863,-0.0511,-0.0793,-0.24,-0.111,-0.096,-0.133,-0.184,0.0152,0.0513,0.0592,0.129,-0.283,-0.107,-0.0258,0.0425,0.4,0.51,0.52,0.516,0.455,0.517,0.523,0.501
Cc1oc(S(=O)(=O)N2CCCCC2)cc1NC(=O)Nc1ccccc1,0.104,0.0184,-0.0595,-0.0798,-0.0127,0.0108,-0.117,-0.249,0.0245,0.075,-0.0191,-0.188,0.0283,0.0927,0.052,-0.0369,0.0412,0.101,0.11,0.174,-0.0876,0.0154,-0.000234,0.0155,0.422,0.557,0.585,0.576,0.511,0.598,0.601,0.574
Cc1[nH]c(/C=C2\C(=O)Nc3ccc(S(=O)(=O)Cc4c(Cl)cccc4Cl)cc32)c(C)c1C(=O)N1CCC[C@@H]1CN1CCCC1,-0.0448,-0.0348,-0.136,-0.363,-0.15,-0.0937,-0.118,-0.0292,-0.0942,-0.161,-0.228,-0.375,-0.272,-0.354,-0.323,-0.456,-0.098,-0.0543,-0.04,0.0103,-0.291,-0.156,-0.125,-0.00631,0.279,0.438,0.464,0.487,0.246,0.384,0.381,0.376
CC[C@@H]1/C=C(\C)C[C@H](C)C[C@H](OC)[C@H]2O[C@@](O)(C(=O)C(=O)N3CCCC[C@H]3C(=O)O[C@H](/C(C)=C/[C@@H]3CC[C@H](Cl)[C@H](OC)C3)[C@H](C)[C@@H](O)CC1=O)[C@H](C)C[C@@H]2OC [Pimecrolimus],0.214,0.249,0.272,0.287,0.139,0.29,0.361,0.431,0.339,0.267,0.276,0.279,0.691,0.549,0.534,0.477,0.198,0.242,0.304,0.352,0.12,0.321,0.373,0.447,0.545,0.621,0.662,0.701,0.634,0.675,0.716,0.743
Cc1ccc(-c2cc(C(F)(F)F)nn2-c2ccc(S(N)(=O)=O)cc2)cc1 [Celecoxib],-0.0761,-0.0572,-0.00842,0.0336,-0.0323,-0.0104,-0.0383,-0.0538,-0.101,-0.129,-0.153,-0.237,-0.0795,-0.119,-0.157,-0.232,-0.0503,-0.0256,0.0111,0.161,-0.109,-0.0274,0.00456,0.0432,0.337,0.477,0.505,0.512,0.373,0.448,0.453,0.425
